# Measurements taken from ChEMBL document CHEMBL3433997, “St. Jude Leishmania screening dataset” (2016).
# Biological target: Glucose transporter (Leishmania mexicana) (UniProt O61059)
# Experiment: ST_JUDE_LEISH: Cytotoxicity at 2uM final concentration against transgenic Leishmania Mexicana promastigotes LmGT2 that are glucose transport deficient and complemented with the L. Mexicana glucose transporter 2. Activity is measured by DNA content using SYBR green in vitro
# Format: functional
row,SMILES,inhibition [%]
1,CC(C)c1cn2c3c(cc(C(=O)N[C@@H](Cc4ccccc4)[C@H](O)CNC4CCOCC4)cc13)N(C)S(=O)(=O)CC2,3.22
2,O=C(Nc1ccc(S(=O)(=O)N2CCCCCC2)cc1)c1cc(-c2ccccc2O)n[nH]1,8.68
3,Cc1cccc(CN2CCC(CNC(=O)c3cc4c(-c5ccccc5F)nn(C)c4s3)CC2)c1,2.82
4,Nc1c2ccccc2nc2cc(C(F)(F)F)ccc12,1.3
5,O=C(Nc1cc(C(F)(F)F)cc(C(F)(F)F)c1)Nc1ccc(Cl)c(Cl)c1,1.22
6,Cc1nn(C)cc1C(C)Nc1nncc(-c2ccc(C(F)(F)F)cc2)n1 (stereo not given),3.38
7,CCCC(=O)Nc1ccc(OCCCCN(CC(C)(C)C)c2ccc(C#N)c(C(F)(F)F)c2)cc1,0.8
8,O=C(Nc1nc(-c2ccccn2)cs1)c1ccccc1COc1ccccc1,-1.57
9,CC1CCN(C(=O)C(Cc2c[nH]c3ccccc23)NS(=O)(=O)c2ccc(Cl)cc2)CC1 (stereo not given),-0.09
10,CN(C)CCCc1cc(NC(=O)Nc2cccc(Cl)c2Cl)ccc1I,3.83
11,COc1cc(Cc2cnc(N)nc2N)cc(OCCCc2cc(OCc3ccccc3)no2)c1OC,8.73
12,COc1cc(N)c(Cl)cc1C(=O)NC1CCC(NCC2CCCCC2)CC1 (stereo not given),1.15
13,O=C(Nc1cccc(-c2ccc(CN3CCCC3)cc2)c1)c1ccc(F)cc1,0.64
14,O=C(/C=C/c1ccc(Cl)c(Cl)c1)NCCCCCN1CCCN(C(=O)Nc2cccc(Cl)c2)CC1,3.37
15,CC(C)CN1CCCN(Cc2cccc(NC(=O)c3ccc(Cl)c(Cl)c3)c2)CC1,4.5
16,CCc1nc2nc(C)cc(Nc3ccc4c(c3)OCCO4)n2n1,-3.9
17,O=C(/C=C/c1ccc(Cl)c(Cl)c1)NCCCCCN1CCC(c2c[nH]c3ccc(O)cc23)CC1,1.25
18,OC(CNc1ccnc(Nc2ccc(Cl)cc2)n1)c1ccccc1C(F)(F)F (stereo not given),5.08
19,Cc1cc(N(C)C2CCN(C)C2)nc(Nc2ccc(Cl)cc2)n1 (stereo not given),4.14
20,Cc1nc(N)nc(N)c1CCCOc1ccccc1Br,2.57

row,SMILES,inhibition [%]
1,CCC(C)(CC)C(=O)n1ncc2c3c(N)nc(N)nc3ccc21,58.6
2,O=C(NCCCCCN1CCC(c2c[nH]c3ccccc23)CC1)Nc1cccc(Cl)c1,0.16
3,COc1ccc(OC(C)CNC(=O)c2cc([N+](=O)[O-])ccc2-c2ccc(OC)cc2)cc1 (stereo not given),-4.55
4,Cc1cc(N(C)C)nc(Nc2ccc(NC(=O)c3ccccc3Cl)cc2)n1,-4.81
5,CCCCN(CCCC)C(=O)CC(O)c1cc2c(Cl)cc(Cl)cc2c2cc(C(F)(F)F)ccc12 (stereo not given),2.43
6,Cc1nnsc1C(=O)Nc1cccc(-c2ccc(-c3nc4cc(C(F)(F)F)ccc4[nH]3)cc2)c1,-1.08
7,O=C(Nc1ccc(CN2CCOCC2)cc1)c1ccc(-c2cc(Cl)ccc2Cl)o1,7.99
8,Cc1nc2ccc(Nc3nccc(-c4c(-c5cccc(NC(=O)c6c(F)cccc6F)c5)nn5ccccc45)n3)cc2nc1C,-1.39
9,N#Cc1ccc(N2CCN(Cc3cccc(-c4ccc(-c5nc6cc(C(F)(F)F)ccc6[nH]5)s4)c3)CC2)nc1,0.57
10,CCN(CC)CCCC(C)Nc1nc(C=Cc2ccc(Br)cc2)nc2cc(Cl)ccc12 (stereo not given),10.2
11,CN(C)Cc1ccc(-c2cccc(NC(=O)c3cccc(Cl)c3)c2)cc1,1.39
12,O=S(=O)(NCCN1CCCC1)c1ccc(-c2cccc(CNC3Cc4ccccc4C3)c2)cc1,6.15
13,COc1ccc(S(=O)(=O)NC2CCN(c3ccnc4cc(Cl)ccc34)C2)cc1 (stereo not given),0.63
14,Cc1cc(Oc2cc(NC(=O)c3sc4ncn(Cc5ccccc5F)c(=O)c4c3C)cc([N+](=O)[O-])c2)ccc1Cl,1.68
15,COc1ccc(O)c(Cc2cnc3nc(N)nc(N)c3c2C)c1,11.4
16,Cc1cc(-c2ccc3occ(CCN)c3c2)cnc1N,1.13
17,O=C(Cc1cc(F)cc(F)c1)NC1CCN(c2ccnc3cc(Cl)ccc23)C1 (stereo not given),2.22
18,CCCCCCCN(CCCCCCC)CCCC(=O)Nc1ccnc2ccc(OC)cc12,-1.2
19,O=C(Nc1ccc(C(F)(F)F)cc1)NC1CCN(c2ccnc3ccccc23)CC1,-3.98
20,CC(=O)Nc1ccc(C(=O)Nc2cccc(-c3ccc(-c4nc5cc(C(F)(F)F)ccc5[nH]4)s3)c2)cn1,4.26
